Here are results for 16 compounds from PubChem BioAssay (EPA / NIEHS).

SMILES strings stand for the structures. Activity calls are given as the source filed them. How the source made its calls: active means hit-call score of the fitted dose curve at least 0.9, where 1 is the maximum; inactive means score below 0.9.

Read-out in this assay: succinate dehydrogenase complex iron sulfur subunit B (SDHB), SDHB (gene 6390)
Kind of assay: LTEA_HepaRG_SDHB: Life Technologies and Expression Analysis (LTEA) Assay for succinate dehydrogenase complex iron sulfur subunit B (SDHB) using HepaRG (AID 2283528). To be noted: mRNA level, 48 h; actives raise or lower the signal. On the procedure:
LTEA_HepaRG is a cell based, multiplexed-readout assay that uses HepaRG, a human liver cell line, with measurements taken at 48 hours after chemical dosing on a 96-well plate.LTEA_HepaRG_SDHB is one of 102 assay component(s) measured in the LTEA HepaRG cell culture assay. It is a marker of Cell proliferation, survival, death.Data from the assay component LTEA_HepaRG_SDHB was analyzed into 1 endpoint. This assay endpoint, LTEA_HepaRG_SDHB, was analyzed with bidirectional fitting relative to DMSO as the negative control and baseline of activity. Using a type of inducible reporter, measures of mRNA induction for gain or loss-of-signal activity can be used to understand regulation of transcription factor activity. To generalize the intended target to other relatable targets, this assay endpoint is annotated to the oxidoreductase intended target family, where the subfamily is ubiquinone.
A total of 1060 chemcials from the ToxCast library were tested in eight-point concentration-response experiments. Cell culture and cytotoxicity assays were conducted at Thermo Fisher Scientific's Custom Services facility (Madison, WI). A single lot of human HepaRG cells (Thermo Fisher Scientific, Frederick, MD) was used for the cell culture experiments. 96-well format collagen type I coated plates of human HepaRG cells were prepared using established methods. Briefly, cryopreserved HepaRG cells were thawed, plated at a density of approximately 100,000 cells/well in HepaRG Thaw, Plate, and General Purpose media (HPRG770, Thermo Fisher Scientific), and incubated for 48 hours. 0.5% DMSO was selected as vehicle control to balance the requisite need of DMSO in HepaRG cultures to maintain differentiation (for example, baseline metabolism, proportions of hepatocytes vs. cholangiocytes), while enabling further hepatic receptor pathway activation (for example, PXR and CAR) in response to chemical exposure. 48 hours after plating, the culture medium was replaced with HepaRG Serum-Free Incudtion Media. Cells were exposed to each test chemical in duplicate and maintained in CO2 incubators for another 48 hours. Chemical plates were thawed to room temperature and 200x concentrations of treatment groups were prepared. 8-point conentration-reponse curves were made with the highest exposure at 100 uM, followed by half-log dilutions, all in 0.5% DMSO. Each test plate contained variouse controls, induction positive controls (1mM phenobarbital), cytotoxicity positive controls ([…] aflatoxin B1), vehicle controls (0.5% DMSO), and total lysis controls (0.5% DMSO). Cell morphology images were taken using an Essen IncuCyte FLR automated microscope, with six 96-well plates imaged in about 24 minutes. Images were captured and exported and JPEG files. Spent culture media was transfered to black-well plates for the LDH assay, and remaining media was sorted at -80 C for later use. Cells were treated with RLT buffer and frozen until shipped for gene expression analysis. Total RNA was isolated from the cell suspension in 75 uL of Buffer RLT (Qiagen, Germantown, MD 20874) by Quintiles/Expression Analysis (Durham, NC) using a custom isolation procedure. Total RNA from each plate well was transferred to a preamplification plate. Fluidigm's 96.96 Dynamic ArrayTM (Fluidigm, Amsterdam, the Netherlands) technology was used for gene expression analyses by quantitative reverse transcription polymerase chain reaction (qRT-PCR, performed by Quintiles/Expression Analysis, Durham, NC)89. Standard TaqManTM Assays (Applied Biosystems/ThermoFisher Scientific, Foster City, CA) were used to assess the expression of 93 genes selected based on their selectivity and sensitivity to important hepatic receptors known to be modulated by environmental chemicals; importance in human hepatocyte functionality; and hepatotoxicity. […]
With `CCCCc1oc2ccccc2c1C(=O)c1cc(I)c(OCCN(CC)CC)c(I)c1`, the compound was called inactive. As to `CCC(C)c1ccccc1O` (stereo unspecified), the outcome was inactive. For the compound `N=C(N)c1ccc(OCCCCCOc2ccc(C(=N)N)cc2)cc1`, the AC50 was 56.2 µM (active). As to `O=C(CCCN1CCC(O)(c2ccc(Cl)cc2)CC1)c1ccc(F)cc1`, the call was inactive. Consider `CCCCCCCCCCCCOS(=O)(=O)O`, for which the outcome was inactive. In the case of `O=C(c1ccccc1)c1ccccc1`, the call was inactive.

On to `OCC(CO)(CBr)CBr`, for which the outcome was inactive. For `CCCCC(CC)C(=O)O` (stereo unspecified), the call was inactive.

`O=C1NS(=O)(=O)c2ccccc21`: the call was inactive. As to `CC(=O)Nc1ccc(O)cc1`, the call was inactive. On the same count and under the same terms, the value for `CN(C)CCOC(c1ccccc1)c1ccccc1` was “inactive”. For the compound `Cc1[nH]nc2c1N=C(c1ccccc1Cl)c1cc([N+](=O)[O-])ccc1N2`, the AC50 was 0.449 µM (active). Turning to `CCCCC=O`, the compound was classed as inactive. With `CN(Cc1cnc2nc(N)nc(N)c2n1)c1ccc(C(=O)N[C@@H](CCC(=O)O)C(=O)O)cc1`, the call was inactive. Consider `CS(=O)(=O)c1ccc([C@@H](CC2CCCC2)C(=O)Nc2cnccn2)cc1Cl`, for which the outcome was inactive.

For `CCCCCCCCCCCCCCC`, the compound was classed as inactive.

As a reminder, the AC50 is the midpoint of the concentration-response curve, whichever way the signal moves.
